From paper PMC7862700, “An all-to-all approach to the identification of sequence-specific readers for epigenetic DNA modifications on cytosine” come the findings set out here.

Common to all, as to experiment: DAPPL (digital affinity profiling via proximity ligation, sequencing); 10 mM Tris-HCl pH 7.5, 50 mM NaCl, 1 mM DTT, 4% glycerol, room temperature, 30 min; GST-TFs on glutathione beads, 16-mer random dsDNA library, 0.1% formaldehyde crosslink after washing; high values mean tight binding
One test addresses T1, FEV (Homo sapiens, UniProt Q99581 1-238).
T1 sequence: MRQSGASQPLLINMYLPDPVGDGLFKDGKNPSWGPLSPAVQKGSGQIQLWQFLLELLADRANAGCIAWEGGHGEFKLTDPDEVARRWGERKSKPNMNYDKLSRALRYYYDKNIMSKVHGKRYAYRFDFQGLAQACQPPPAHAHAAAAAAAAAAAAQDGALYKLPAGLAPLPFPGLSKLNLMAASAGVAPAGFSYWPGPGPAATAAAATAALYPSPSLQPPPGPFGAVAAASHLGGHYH
To be noted: protein: recombinant; tags: N-terminal GST; dsDNA, one strand shown. In a few lines: (§1)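 Human transcription factors carrying a GST fusion were produced in yeast, bound to glutathione beads, tagged with DNA barcodes and pooled together with a tag-only sample. Each pool was held with 200 nmole of a random double-stranded 16-mer DNA library in Tris/NaCl/DTT/glycerol buffer for 30 min at room temperature, then washed, crosslinked in 0.1% formaldehyde, proximity-ligated with BsaI/T4 ligase (1 h, 37 °C), PCR-amplified and sequenced on an Illumina NextSeq500. Binding signal is the read frequency of each hexamer for a given factor divided by its frequency in the tag-only sample.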

A further test concerns the target ETV5 (Homo sapiens, UniProt P41161 1-510). As to conditions: protein: recombinant; tags: N-terminal GST; dsDNA, one strand shown. The method, boiled down:
as §1

A further test deals with HSF1 (Homo sapiens, UniProt Q00613 1-529). As to conditions: protein: recombinant; tags: N-terminal GST; chain copies: 3; dsDNA, one strand shown. The method, boiled down: as §1
Chain of HSF1 (Q00613 whole entry): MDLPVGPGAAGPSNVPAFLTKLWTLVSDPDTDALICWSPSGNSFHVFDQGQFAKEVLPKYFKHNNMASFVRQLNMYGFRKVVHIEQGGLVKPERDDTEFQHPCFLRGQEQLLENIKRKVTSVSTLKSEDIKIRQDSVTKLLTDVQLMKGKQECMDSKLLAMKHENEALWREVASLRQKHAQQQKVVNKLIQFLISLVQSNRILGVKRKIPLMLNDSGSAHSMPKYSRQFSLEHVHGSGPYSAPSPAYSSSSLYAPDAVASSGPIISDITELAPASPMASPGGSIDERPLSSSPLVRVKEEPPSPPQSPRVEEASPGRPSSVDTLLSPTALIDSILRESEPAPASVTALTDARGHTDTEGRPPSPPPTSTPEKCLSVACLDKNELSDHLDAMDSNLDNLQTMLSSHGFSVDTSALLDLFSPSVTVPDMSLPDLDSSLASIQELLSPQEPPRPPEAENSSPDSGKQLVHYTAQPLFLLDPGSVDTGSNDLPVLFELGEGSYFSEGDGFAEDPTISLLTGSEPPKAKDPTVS
The target of a further test is T2, SPIC (Homo sapiens, UniProt Q8N5J4 1-248).
T2 sequence: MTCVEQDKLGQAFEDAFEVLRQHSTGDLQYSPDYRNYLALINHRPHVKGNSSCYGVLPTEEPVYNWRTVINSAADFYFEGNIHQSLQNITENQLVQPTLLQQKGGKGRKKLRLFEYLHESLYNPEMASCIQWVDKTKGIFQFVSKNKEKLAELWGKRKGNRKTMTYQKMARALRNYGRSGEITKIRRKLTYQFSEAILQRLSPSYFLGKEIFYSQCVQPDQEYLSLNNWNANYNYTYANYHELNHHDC
As to conditions: protein: recombinant; tags: N-terminal GST; dsDNA, one strand shown. In a few lines:
as §1

The target of a further test is ELF4 (Homo sapiens, UniProt Q99607 1-663). To be noted: protein: recombinant; tags: N-terminal GST; dsDNA, one strand shown. The method, boiled down: as §1
Chain of ELF4 (Q99607 whole entry): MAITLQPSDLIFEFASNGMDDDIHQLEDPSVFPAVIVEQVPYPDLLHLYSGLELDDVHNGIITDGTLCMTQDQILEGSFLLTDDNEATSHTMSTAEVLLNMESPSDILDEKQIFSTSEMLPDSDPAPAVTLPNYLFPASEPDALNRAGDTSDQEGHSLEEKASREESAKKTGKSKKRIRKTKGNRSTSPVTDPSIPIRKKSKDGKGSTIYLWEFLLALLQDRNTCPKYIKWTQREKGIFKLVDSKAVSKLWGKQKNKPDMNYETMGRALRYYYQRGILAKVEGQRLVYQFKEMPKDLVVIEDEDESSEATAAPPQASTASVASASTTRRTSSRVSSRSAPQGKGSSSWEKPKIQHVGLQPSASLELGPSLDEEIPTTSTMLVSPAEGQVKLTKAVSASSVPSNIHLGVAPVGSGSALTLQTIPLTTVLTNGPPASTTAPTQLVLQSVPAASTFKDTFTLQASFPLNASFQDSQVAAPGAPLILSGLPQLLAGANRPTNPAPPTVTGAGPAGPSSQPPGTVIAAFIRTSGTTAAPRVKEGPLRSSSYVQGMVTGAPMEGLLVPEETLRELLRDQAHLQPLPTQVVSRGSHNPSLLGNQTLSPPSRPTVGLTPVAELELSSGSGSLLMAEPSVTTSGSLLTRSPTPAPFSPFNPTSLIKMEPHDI
Another test concerns the target T3, ELK4 (Homo sapiens, UniProt P28324-2 1-405).
T3 sequence: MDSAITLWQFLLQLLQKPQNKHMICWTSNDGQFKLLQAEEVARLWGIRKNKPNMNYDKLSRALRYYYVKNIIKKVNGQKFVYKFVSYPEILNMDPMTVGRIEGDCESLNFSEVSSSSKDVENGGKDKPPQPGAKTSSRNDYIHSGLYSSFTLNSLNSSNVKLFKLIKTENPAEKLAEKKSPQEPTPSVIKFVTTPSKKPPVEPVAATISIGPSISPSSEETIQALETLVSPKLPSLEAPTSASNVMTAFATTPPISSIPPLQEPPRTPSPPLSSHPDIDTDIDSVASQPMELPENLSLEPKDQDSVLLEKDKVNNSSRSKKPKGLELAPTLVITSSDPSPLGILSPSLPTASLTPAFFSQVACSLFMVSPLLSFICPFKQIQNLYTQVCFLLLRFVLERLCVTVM
To be noted: protein: recombinant; tags: N-terminal GST; dsDNA, one strand shown. The method, boiled down:
as §1

For another test, the target named is T4, ETV2 (Homo sapiens, UniProt O00321 1-342).
T4 sequence: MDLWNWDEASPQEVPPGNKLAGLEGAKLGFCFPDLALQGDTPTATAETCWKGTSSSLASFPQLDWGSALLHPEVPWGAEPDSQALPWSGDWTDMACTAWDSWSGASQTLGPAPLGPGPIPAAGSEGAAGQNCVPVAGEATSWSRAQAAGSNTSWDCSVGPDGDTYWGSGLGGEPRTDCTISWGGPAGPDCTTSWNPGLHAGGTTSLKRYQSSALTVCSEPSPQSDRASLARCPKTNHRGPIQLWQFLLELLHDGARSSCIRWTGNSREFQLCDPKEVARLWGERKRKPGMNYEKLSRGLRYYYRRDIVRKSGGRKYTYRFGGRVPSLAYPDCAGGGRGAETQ
As to conditions: protein: recombinant; tags: N-terminal GST; dsDNA, one strand shown. In a few lines: as §1

For another test, the target named is T5, ELF3 (Homo sapiens, UniProt P78545 1-371).
T5 sequence: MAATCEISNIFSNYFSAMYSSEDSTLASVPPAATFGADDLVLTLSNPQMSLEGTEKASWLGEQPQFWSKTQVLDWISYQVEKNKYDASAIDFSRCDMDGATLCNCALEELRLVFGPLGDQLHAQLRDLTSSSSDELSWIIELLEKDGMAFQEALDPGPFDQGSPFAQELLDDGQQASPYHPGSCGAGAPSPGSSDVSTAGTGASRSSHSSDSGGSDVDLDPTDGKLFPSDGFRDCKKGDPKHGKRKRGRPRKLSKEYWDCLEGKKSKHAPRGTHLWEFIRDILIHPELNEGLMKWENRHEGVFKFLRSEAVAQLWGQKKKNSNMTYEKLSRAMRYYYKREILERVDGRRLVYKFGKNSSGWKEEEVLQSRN
To be noted: protein: recombinant; tags: N-terminal GST; dsDNA, one strand shown. The method, boiled down: as §1

The next test addresses CRX (Homo sapiens, UniProt O43186 1-299). As to conditions: protein: recombinant; tags: N-terminal GST; dsDNA, one strand shown. In a few lines: as §1
The target in another test is ETV1 (Homo sapiens, UniProt P50549 1-477). To be noted: protein: recombinant; tags: N-terminal GST; dsDNA, one strand shown. In a few lines: as §1
Chain of ETV1 (P50549 whole entry): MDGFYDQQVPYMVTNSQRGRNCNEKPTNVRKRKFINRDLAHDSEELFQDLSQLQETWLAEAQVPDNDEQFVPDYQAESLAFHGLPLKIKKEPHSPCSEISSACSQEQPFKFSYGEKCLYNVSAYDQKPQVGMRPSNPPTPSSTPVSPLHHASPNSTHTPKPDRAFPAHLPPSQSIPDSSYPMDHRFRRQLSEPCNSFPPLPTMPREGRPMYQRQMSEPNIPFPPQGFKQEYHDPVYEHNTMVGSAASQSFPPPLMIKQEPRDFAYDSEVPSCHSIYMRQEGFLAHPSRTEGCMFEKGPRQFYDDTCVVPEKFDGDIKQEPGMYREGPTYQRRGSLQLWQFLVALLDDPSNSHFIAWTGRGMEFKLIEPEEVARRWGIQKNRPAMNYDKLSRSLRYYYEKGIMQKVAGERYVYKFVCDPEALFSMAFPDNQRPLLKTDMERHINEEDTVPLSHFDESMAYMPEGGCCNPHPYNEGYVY
In the next test the target is T6, ERF (Homo sapiens, UniProt P50548 1-548).
T6 sequence: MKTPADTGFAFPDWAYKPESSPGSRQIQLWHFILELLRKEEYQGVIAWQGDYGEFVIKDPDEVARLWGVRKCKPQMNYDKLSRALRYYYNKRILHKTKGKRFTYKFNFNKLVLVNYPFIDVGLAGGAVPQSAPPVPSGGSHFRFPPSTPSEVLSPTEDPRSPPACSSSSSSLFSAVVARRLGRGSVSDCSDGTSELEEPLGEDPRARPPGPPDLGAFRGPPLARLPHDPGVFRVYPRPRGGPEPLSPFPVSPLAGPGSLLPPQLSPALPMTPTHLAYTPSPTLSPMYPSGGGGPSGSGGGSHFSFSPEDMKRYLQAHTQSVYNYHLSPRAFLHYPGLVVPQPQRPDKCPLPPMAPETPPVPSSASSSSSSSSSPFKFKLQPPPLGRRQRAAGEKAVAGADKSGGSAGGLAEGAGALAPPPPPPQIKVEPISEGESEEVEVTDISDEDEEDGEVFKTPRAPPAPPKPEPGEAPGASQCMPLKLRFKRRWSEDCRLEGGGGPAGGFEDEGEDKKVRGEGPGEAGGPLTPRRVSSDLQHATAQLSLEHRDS
As to conditions: protein: recombinant; tags: N-terminal GST; dsDNA, one strand shown. In a few lines:
as §1

For another test, the target named is T7, ETV3L (Homo sapiens, UniProt Q6ZN32 1-361).
T7 sequence: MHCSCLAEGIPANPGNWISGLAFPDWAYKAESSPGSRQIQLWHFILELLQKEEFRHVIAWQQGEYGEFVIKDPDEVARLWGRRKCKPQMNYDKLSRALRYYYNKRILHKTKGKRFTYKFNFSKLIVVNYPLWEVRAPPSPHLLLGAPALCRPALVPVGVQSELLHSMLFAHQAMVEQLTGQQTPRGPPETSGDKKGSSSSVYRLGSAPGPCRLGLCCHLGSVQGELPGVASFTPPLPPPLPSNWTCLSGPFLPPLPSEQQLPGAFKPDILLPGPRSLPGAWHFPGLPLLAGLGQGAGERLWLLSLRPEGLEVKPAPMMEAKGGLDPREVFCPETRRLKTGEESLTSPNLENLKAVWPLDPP
As to conditions: protein: recombinant; tags: N-terminal GST; dsDNA, one strand shown. In a few lines: as §1

A further test addresses T8, ETS2 (Homo sapiens, UniProt P15036 1-469).
T8 sequence: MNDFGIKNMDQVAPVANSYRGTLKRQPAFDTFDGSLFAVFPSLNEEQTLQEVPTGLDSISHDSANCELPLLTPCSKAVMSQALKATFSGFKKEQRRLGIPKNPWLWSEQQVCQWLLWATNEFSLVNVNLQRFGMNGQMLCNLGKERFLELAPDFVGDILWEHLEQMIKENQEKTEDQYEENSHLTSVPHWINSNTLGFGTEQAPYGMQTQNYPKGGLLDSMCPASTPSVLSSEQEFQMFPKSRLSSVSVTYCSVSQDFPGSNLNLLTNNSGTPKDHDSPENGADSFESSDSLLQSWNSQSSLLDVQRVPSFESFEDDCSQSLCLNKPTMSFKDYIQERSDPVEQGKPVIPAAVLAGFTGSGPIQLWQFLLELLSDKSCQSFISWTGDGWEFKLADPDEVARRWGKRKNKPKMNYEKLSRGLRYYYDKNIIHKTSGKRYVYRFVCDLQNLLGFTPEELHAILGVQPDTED
As to conditions: protein: recombinant; tags: N-terminal GST; dsDNA, one strand shown. In a few lines: as §1

The next test deals with T9, SPDEF (Homo sapiens, UniProt O95238 1-335).
T9 sequence: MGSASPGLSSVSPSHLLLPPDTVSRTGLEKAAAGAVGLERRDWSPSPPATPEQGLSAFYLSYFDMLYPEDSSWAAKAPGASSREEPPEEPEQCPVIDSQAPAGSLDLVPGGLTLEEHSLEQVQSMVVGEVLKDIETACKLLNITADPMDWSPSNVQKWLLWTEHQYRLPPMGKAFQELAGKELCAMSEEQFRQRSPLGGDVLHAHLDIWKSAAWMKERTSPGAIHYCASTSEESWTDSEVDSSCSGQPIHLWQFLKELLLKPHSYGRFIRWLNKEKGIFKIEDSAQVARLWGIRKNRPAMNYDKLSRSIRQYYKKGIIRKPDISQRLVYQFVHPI
As to conditions: protein: recombinant; tags: N-terminal GST; dsDNA, one strand shown. In a few lines:
as §1

The target of the next test is T10, ETV7 (Homo sapiens, UniProt Q9Y603 1-341).
T10 sequence: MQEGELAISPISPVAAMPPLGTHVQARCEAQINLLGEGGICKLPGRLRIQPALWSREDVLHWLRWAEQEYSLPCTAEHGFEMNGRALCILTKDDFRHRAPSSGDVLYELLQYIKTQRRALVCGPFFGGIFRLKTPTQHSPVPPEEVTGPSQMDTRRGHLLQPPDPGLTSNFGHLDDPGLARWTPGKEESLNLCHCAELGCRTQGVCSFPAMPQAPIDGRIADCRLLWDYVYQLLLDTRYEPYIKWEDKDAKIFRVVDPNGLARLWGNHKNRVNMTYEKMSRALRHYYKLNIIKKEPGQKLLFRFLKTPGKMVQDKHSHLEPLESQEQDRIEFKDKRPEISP
As to conditions: protein: recombinant; tags: N-terminal GST; dsDNA, one strand shown. The method, boiled down:
as §1

Another test concerns the target T11, ELF5 (Homo sapiens, UniProt Q9UKW6-2 1-255).
T11 sequence: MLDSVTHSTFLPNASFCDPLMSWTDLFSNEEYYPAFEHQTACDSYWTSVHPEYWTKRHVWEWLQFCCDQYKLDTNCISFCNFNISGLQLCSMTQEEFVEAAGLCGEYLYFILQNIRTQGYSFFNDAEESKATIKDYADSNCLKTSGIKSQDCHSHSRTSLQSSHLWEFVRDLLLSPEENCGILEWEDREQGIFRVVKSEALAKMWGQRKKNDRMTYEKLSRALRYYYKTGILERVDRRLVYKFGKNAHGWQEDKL
To be noted: protein: recombinant; tags: N-terminal GST; dsDNA, one strand shown. The method, boiled down:
as §1

A further test concerns the target T12, ETV3 (Homo sapiens, UniProt P41162-2 1-143).
T12 sequence: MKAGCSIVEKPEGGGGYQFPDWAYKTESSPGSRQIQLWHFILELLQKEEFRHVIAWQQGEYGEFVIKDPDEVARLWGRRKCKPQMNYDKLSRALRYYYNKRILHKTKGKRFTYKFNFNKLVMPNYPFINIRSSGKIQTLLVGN
To be noted: protein: recombinant; tags: N-terminal GST; dsDNA, one strand shown. In a few lines: as §1

A further test addresses ETV6 (Homo sapiens, UniProt P41212 1-452). As to conditions: protein: recombinant; tags: N-terminal GST; dsDNA, one strand shown. In a few lines: as §1

Chain of ETV6 (P41212 whole entry): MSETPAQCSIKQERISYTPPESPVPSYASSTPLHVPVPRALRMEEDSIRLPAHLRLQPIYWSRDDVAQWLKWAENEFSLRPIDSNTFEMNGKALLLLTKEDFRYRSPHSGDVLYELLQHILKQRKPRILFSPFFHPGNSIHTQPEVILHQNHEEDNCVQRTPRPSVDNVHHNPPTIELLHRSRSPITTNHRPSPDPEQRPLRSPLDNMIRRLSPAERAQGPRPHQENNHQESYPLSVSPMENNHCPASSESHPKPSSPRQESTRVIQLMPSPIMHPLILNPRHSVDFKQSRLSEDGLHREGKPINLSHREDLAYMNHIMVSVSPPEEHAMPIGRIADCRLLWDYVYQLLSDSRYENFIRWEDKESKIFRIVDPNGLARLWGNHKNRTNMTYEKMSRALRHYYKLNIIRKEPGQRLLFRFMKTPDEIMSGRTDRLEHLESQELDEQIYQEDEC
Chain of CRX (O43186 whole entry): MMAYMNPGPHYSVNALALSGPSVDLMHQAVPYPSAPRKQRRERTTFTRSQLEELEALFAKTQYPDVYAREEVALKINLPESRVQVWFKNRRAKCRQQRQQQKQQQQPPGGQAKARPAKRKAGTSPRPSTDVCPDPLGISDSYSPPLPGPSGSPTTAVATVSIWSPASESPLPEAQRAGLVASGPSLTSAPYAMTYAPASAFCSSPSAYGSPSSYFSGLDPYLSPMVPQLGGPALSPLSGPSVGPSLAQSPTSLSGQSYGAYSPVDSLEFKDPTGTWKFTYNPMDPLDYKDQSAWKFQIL
Chain of ETV5 (P41161 whole entry): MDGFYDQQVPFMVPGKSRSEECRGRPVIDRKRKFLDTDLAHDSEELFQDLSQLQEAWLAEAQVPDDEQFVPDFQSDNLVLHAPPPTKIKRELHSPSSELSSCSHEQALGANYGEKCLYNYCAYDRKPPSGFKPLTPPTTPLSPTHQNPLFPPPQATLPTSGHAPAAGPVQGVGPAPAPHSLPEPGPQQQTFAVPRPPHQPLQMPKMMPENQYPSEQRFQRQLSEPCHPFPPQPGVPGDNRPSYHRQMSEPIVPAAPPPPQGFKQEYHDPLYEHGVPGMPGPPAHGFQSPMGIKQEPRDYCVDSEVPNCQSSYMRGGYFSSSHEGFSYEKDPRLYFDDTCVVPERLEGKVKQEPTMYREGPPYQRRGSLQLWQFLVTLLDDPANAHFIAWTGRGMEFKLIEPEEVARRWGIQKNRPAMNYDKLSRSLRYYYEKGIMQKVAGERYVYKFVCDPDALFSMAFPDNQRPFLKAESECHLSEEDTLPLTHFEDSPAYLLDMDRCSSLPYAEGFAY

In the case of AAATTG, the binding signal with FEV was 1.22 fold enrichment (6-mer frequency, TF over GST control); with ETV5 it was 1.26 fold enrichment (6-mer frequency, TF over GST control); in the test with HSF1, 1.16 fold enrichment (6-mer frequency, TF over GST control); in the test with SPIC, 1.16 fold enrichment (6-mer frequency, TF over GST control); with ELF4, 1.27 fold enrichment (6-mer frequency, TF over GST control); with ELK4, 1.2 fold enrichment (6-mer frequency, TF over GST control). In addition, the binding signal with ETV2 is 1.21 fold enrichment (6-mer frequency, TF over GST control); in the test with ELF3 it was 1.33 fold enrichment (6-mer frequency, TF over GST control); in the test with CRX it was 1.05 fold enrichment (6-mer frequency, TF over GST control); in the test with ETV1, 1.21 fold enrichment (6-mer frequency, TF over GST control); with ERF, 1.3 fold enrichment (6-mer frequency, TF over GST control); in the test with ETV3L, 1.29 fold enrichment (6-mer frequency, TF over GST control). Further, the binding signal with ETS2 was 1.22 fold enrichment (6-mer frequency, TF over GST control); with SPDEF it was 1.19 fold enrichment (6-mer frequency, TF over GST control); with ETV7, 1.25 fold enrichment (6-mer frequency, TF over GST control); with ELF5, 1.22 fold enrichment (6-mer frequency, TF over GST control); with ETV3 it was 1.28 fold enrichment (6-mer frequency, TF over GST control); with ETV6, 1.34 fold enrichment (6-mer frequency, TF over GST control).
